# Over roughly 68,000 sequences, “fluorescence intensity (a.u.)” has its median near 9,100; the highest 2% begin near 16,000. For the sample, the highest values were picked, then their nearest neighbours and some sequences at random.
# Biological target: OsWRKY34 (Oryza sativa, UniProt Q0JBA9 1-250)
# Assay: protein-binding microarray (RPBM); PBS, 2% BSA, 51.3 ng/ul salmon testes DNA, 50 uM zinc acetate, 200 nM TF, 25 C, 1 h; high values mean tight binding
# Conditions: protein: recombinant; tags: N-terminal polyhistidine and DsRed monomer fusion (pET32a); label: CyDye5-dUTP incorporated in the synthesized complementary strand; 3' TTTTT single-stranded linker to array surface; dsDNA, one strand shown
# Procedure, shortened: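 In PBS with 2% BSA, salmon testes DNA and 50 µM zinc acetate, 200 nM protein was incubated on a custom Agilent array at 25 °C for 1 h and then washed off. The array had been made double-stranded by primer extension with Cy5-dUTP and blocked with 2% BSA. The proteins were transcription factors fused N-terminally to polyhistidine and DsRed, expressed in E. coli BL21-CodonPlus and purified on Ni–NTA. The binding signal is per-feature fluorescence intensity (arbitrary units) from an Axon 4000B scanner.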
# Sequence of OsWRKY34 (Q0JBA9 entry or part of it): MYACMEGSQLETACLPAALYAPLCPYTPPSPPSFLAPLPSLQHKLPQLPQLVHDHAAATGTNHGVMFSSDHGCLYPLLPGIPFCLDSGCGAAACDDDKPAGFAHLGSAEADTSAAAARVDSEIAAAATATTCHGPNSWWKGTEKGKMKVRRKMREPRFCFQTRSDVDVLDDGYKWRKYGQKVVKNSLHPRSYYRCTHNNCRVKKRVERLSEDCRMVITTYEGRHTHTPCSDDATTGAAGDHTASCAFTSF
row,Sequence,binding signal
1,ATCTTTTTGTTGTCTTTGAATTCAGTCTGTTTTTCTCATTCGGAGTCACCTAGTGCAG,17900 fluorescence intensity (a.u.)
2,GGTGAGGTGGTGGTGGTGGTGGTCGGGAAGTGGCGGCGCCCGGAGTCACCTAGTGCAG,16100 fluorescence intensity (a.u.)
3,ATTGTTCATTTGTCGTTCCATTACATGTAACTTCACTTCACGGAGTCACCTAGTGCAG,17000 fluorescence intensity (a.u.)
4,TATGCTTCATCTGTTCTTCTACATTGTTATCTACTATCTGCGGAGTCACCTAGTGCAG,10100 fluorescence intensity (a.u.)
5,GGTTTTTTTCCCGCTTATCCCACTTCTAGTCTATCTTTTTCGGAGTCACCTAGTGCAG,19300 fluorescence intensity (a.u.)
6,GCTTGTTGTGGGCTGTGGACTGGGTGTGTGTGTGTGCTTTCGGAGTCACCTAGTGCAG,9420 fluorescence intensity (a.u.)
7,GCTGTGGTCATGGACAGGGGACGGGCTGGGGTCGTCGCGCCGGAGTCACCTAGTGCAG,8090 fluorescence intensity (a.u.)
8,GGCCCTGAGCTCTCTCTTGCTGCTTCTTTTAATGGGTTTTCGGAGTCACCTAGTGCAG,9680 fluorescence intensity (a.u.)
9,ATATTTTAATGAATGACACTGTTGACTTTTTGACAAACGTCGGAGTCACCTAGTGCAG,13300 fluorescence intensity (a.u.)
10,TTAAAAAAAAGTCAACGATGATAAATATTTAGAGAGTGAGCGGAGTCACCTAGTGCAG,13100 fluorescence intensity (a.u.)
11,GACATTACGGGCCCACAAGTACGCGTCCCCACCAGCCATACGGAGTCACCTAGTGCAG,8490 fluorescence intensity (a.u.)
12,GAACCTAGAAATATTGTCTGTTTTCCTGCCGAACTGAACTCGGAGTCACCTAGTGCAG,9900 fluorescence intensity (a.u.)
13,TCTACGAGGGTTTTTGCGCTTTTGTTGCTCTCCGCTCCGCCGGAGTCACCTAGTGCAG,8160 fluorescence intensity (a.u.)
14,CACTCGTTTTCAGATCATTTTCCATGGCGCCATGGCGCCTCGGAGTCACCTAGTGCAG,8500 fluorescence intensity (a.u.)
15,TACTTGCACTTTACTATATTCTTGCTGTTACGCACCACATCGGAGTCACCTAGTGCAG,14600 fluorescence intensity (a.u.)
16,TTTCGATTGTTGTTTATTTTCCAGCATTAGTTTTTAAATCCGGAGTCACCTAGTGCAG,8320 fluorescence intensity (a.u.)
17,CGAGTCTTTTGTGCGGGTGGTTGGGGCGTGGGCGGTGGCGCGGAGTCACCTAGTGCAG,23100 fluorescence intensity (a.u.)
18,TTTGTGGGGCTCTCTCTTTGATGCTTTCTTCTCTTTAGCTCGGAGTCACCTAGTGCAG,10000 fluorescence intensity (a.u.)
19,ATATTTGACGCCGTTGACTTTTTTAAACATATTTAACTGTCGGAGTCACCTAGTGCAG,14600 fluorescence intensity (a.u.)
20,TTACAAACAAAAACTCAAAATCCCTTATATTTTGGGACAGCGGAGTCACCTAGTGCAG,64700 fluorescence intensity (a.u.)
21,GCGCCGTTGTTCTTCCTGCCACATCCATCCTGGTGAGCACCGGAGTCACCTAGTGCAG,12700 fluorescence intensity (a.u.)
22,CCGCTCTCCTACTGCTCGGCCAACCAGTCATGCACACATACGGAGTCACCTAGTGCAG,8790 fluorescence intensity (a.u.)
23,TCTTATATGTTATGCAAGTATGTTTCTATCTCGTATCTTCCGGAGTCACCTAGTGCAG,16500 fluorescence intensity (a.u.)
24,TGTTTGACGCCGTTGACTTTTTAACACATGTTTGACCGTTCGGAGTCACCTAGTGCAG,41700 fluorescence intensity (a.u.)
25,ACCCATTACAACCCTGTAGTACATGCCACACCGTTTGACACGGAGTCACCTAGTGCAG,10800 fluorescence intensity (a.u.)
26,CCTCCTTGTTGCGGTCGTCTTTCGCTCTATCTTCCTTGTCCGGAGTCACCTAGTGCAG,11100 fluorescence intensity (a.u.)
27,AACAGTTGACGCAGGTGGCAGAGTTGCTAGTTCTTGCCCTCGGAGTCACCTAGTGCAG,61500 fluorescence intensity (a.u.)

row,Sequence,binding signal
1,GCTGTTATTGGTTGCTCCTCGCGGTCTCCTTTTTTGGTGACGGAGTCACCTAGTGCAG,10800 fluorescence intensity (a.u.)
2,TTCAATGACAATGTTGACTTTTTGACAAACGTTTAACCTTCGGAGTCACCTAGTGCAG,10200 fluorescence intensity (a.u.)
3,GTCGGTGGAGCGGCCCTTTTTATTTCTGTGGGAGGAGGGTCGGAGTCACCTAGTGCAG,9300 fluorescence intensity (a.u.)
4,AAAAAAATCTCGTTGTTACTGTCTATAGATCACTATATTACGGAGTCACCTAGTGCAG,8570 fluorescence intensity (a.u.)
5,CGAACCAAGACAAGAAAATAGAACCATCCTATCTATCAGGCGGAGTCACCTAGTGCAG,11500 fluorescence intensity (a.u.)
6,ATGTATAACACTGTTGACTTTTTAAGATATATTTGATCATCGGAGTCACCTAGTGCAG,15900 fluorescence intensity (a.u.)
7,CGTTTGACCGTTCGTCTTATTTGAAAATTTTTTATGCTTACGGAGTCACCTAGTGCAG,10100 fluorescence intensity (a.u.)
8,ACGGTGGCGGGGATGTGGAGGGAGGTGCAGGGGTGCGGGGCGGAGTCACCTAGTGCAG,22600 fluorescence intensity (a.u.)
9,CCTTGTATTCGGCCCGCACACGCCAACCTGTCCTGTTCTGCGGAGTCACCTAGTGCAG,9600 fluorescence intensity (a.u.)
10,GGAGGGGCGGCGATCGAGCAGAGCAGGGGAGGGAATCCTGCGGAGTCACCTAGTGCAG,8310 fluorescence intensity (a.u.)
11,TGTTTGCTGCTGCTGCTGCTCTGCTTTTCTCTTTTTTCTTCGGAGTCACCTAGTGCAG,9490 fluorescence intensity (a.u.)
12,GTACTCCCTCTGACCCTAAATATTTGACGTCGTTGACTTTCGGAGTCACCTAGTGCAG,16300 fluorescence intensity (a.u.)
13,CGCCGCCGCTCGCCGACGTCGCCGCCATCGCCATTACAGCCGGAGTCACCTAGTGCAG,8980 fluorescence intensity (a.u.)
14,GGTGACTGATAATTATTATTTTCTTTGTTTCACATTATACCGGAGTCACCTAGTGCAG,14200 fluorescence intensity (a.u.)
15,CCATCGCTGTCGCCAATTTATATTCTTTCTTAATCTCGACCGGAGTCACCTAGTGCAG,9220 fluorescence intensity (a.u.)
16,TTGATTTTTTTAGCACATGTTTGACCGTTCGTCTTATTAACGGAGTCACCTAGTGCAG,13200 fluorescence intensity (a.u.)
17,CTGATTTTCATTTGAGAACAAAGTTTCTACGCATATTACCCGGAGTCACCTAGTGCAG,8240 fluorescence intensity (a.u.)
18,CTCTCTACGGCTAGCTACTCCCATTTGTGGTCAACACCTCCGGAGTCACCTAGTGCAG,10500 fluorescence intensity (a.u.)
19,TCGGATACGAGTTTGATTCTCATCCTCCTTCATTTATATTCGGAGTCACCTAGTGCAG,8320 fluorescence intensity (a.u.)
20,GAAGCCCACCCAATTCGATTTTTTGGGCCGCCCCACCTTTCGGAGTCACCTAGTGCAG,8790 fluorescence intensity (a.u.)
21,ATGATAGGTCCTGGACTCACAAGTTATTGAGAACGGCACGCGGAGTCACCTAGTGCAG,50900 fluorescence intensity (a.u.)
22,CTCTCATCCGATTCCTGCGTTTTTCCTGTGGTTCAATCATCGGAGTCACCTAGTGCAG,17900 fluorescence intensity (a.u.)
23,TAATTACCTCTCTTTAGTTTTGGGGTATGTGTGCTTGGTTCGGAGTCACCTAGTGCAG,9680 fluorescence intensity (a.u.)
24,CAAATTACTTCCTTTTCAAAATCTAGGATACCGTTGACTTCGGAGTCACCTAGTGCAG,9460 fluorescence intensity (a.u.)
25,TGGAAGTCTGGAAGGCGCTGTACCTTCGTCTCGCCCGTCACGGAGTCACCTAGTGCAG,8650 fluorescence intensity (a.u.)
26,CTCGCCATCTCTGCCGCCGGTCCGCCGCCTCGCTCGCTCGCGGAGTCACCTAGTGCAG,9470 fluorescence intensity (a.u.)
27,CTGCGCTCTCCATTGTTTTGTGTTGTGTTTGTTTGCAGTCCGGAGTCACCTAGTGCAG,17700 fluorescence intensity (a.u.)

# Reference: PMC7819943, “Rice protein-binding microarrays: a tool to detect cis-acting elements near promoter regions in rice”
